# Screening results as filed in PubChem.
# KCNQ2 pot: KCNQ2 (rat) channel potentiation. B-score at 10 µM. AID 2239. 310,000 compounds, 0.54% hits. CHO-K1 KCNQ2, FluxOR thallium flux fluorescence; stronger effect = higher value;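 active = fluorescence ratio B-score at least 3 SD of library B-scores, with initial fluorescence B-score within 3 of them, cut at about 5.3 in these data; same plate scores as AID 2156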;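 also: B-score of peak minus minimum over baseline fluorescence ratio after K+ and Tl+ stimulus; positive B-score means potentiation of KCNQ2 with more thallium influx and brighter signal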
# KCNQ2 inh: inhibitors of rat KCNQ2 potassium channel. CHO-K1 KCNQ2, FluxOR thallium flux, 20 min; stronger effect = lower value. 310,000 compounds, 1.1% hits. B-score at 10 µM;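 active = fluorescence ratio B-score at most minus 3 library SDs, with starting brightness B-score within 2 library SDs, cut at about -5.5 in these data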
# Kir21 confirm: confirmation of mouse Kir2.1 potassium channel inhibitors; Kir2.1-expressing cells, FluxOR thallium flux fluorescence; stronger effect = lower value; AID 2032; Tl flux remaining, % of negative control (stronger effect = lower value), % at 10 µM; 2,300 compounds, 41% hits; shares compounds with KCNQ2 pot;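 active = Primary-screen hit whose thallium flux fell at least 3 control SD below untreated wells in both duplicates, with normal baseline fluorescence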;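 also: 0% = blank wells without stimulus and 100% = stimulated no-compound controls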
# Target sequence (P35561 whole entry, looked up): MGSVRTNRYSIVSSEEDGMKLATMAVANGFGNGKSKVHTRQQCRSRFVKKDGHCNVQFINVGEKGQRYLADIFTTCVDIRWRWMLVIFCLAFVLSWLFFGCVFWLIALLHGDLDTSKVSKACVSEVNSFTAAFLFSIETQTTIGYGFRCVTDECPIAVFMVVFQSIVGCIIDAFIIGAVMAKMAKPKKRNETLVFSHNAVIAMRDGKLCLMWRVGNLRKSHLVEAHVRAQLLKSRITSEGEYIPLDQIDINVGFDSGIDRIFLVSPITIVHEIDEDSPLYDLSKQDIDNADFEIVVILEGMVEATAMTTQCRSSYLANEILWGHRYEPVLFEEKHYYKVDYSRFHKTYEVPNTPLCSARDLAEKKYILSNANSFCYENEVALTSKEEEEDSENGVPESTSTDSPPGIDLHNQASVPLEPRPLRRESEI
# HEK293 Tl flux: parental HEK293 activity in Kir2.1 inhibitor counter-screen | 2,300 compounds, 19% hits | AID 2105 | parental HEK293 cells, FluxOR thallium flux fluorescence; 0% = unstimulated blank wells | shares compounds with KCNQ2 pot | FluxOR signal as % of negative control (100 = no effect), % at 10 µM;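 active = dye signal at least 3 control SD above or below untreated wells in both duplicates, raw fluorescence within 3, either direction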;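 also: percent is based on the flux ratio of peak minus minimum fluorescence over baseline F0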
# CHO-K1 ctr: counter-screen for KCNQ2 potentiators: effect in parental CHO-K1 cells; activity increase over 3SD of controls, % at 10 µM; shares compounds with KCNQ2 pot; FluxOR thallium flux fluorescence; zero = vehicle mean+3SD, 100% = vehicle-minus-blank window; 1,200 compounds, 43% hits; AID 2282;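 active = signal rise of at least 3 SD above the untreated control mean, in both duplicate wells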;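 also: counter screen of KCNQ2 potentiator hits so any rise reflects channel-independent effects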
# KCNQ1 sel pot: selectivity of KCNQ2 potentiators: effect on human KCNQ1; AID 2283; CHO KCNQ1 stable, FluxOR thallium flux fluorescence; beyond 3SD, as % of vehicle-control signal; activation over 3SD threshold, % at 10 µM; shares compounds with KCNQ2 pot; 1,200 compounds, 28% hits;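 active = fluorescence ratio rise of at least 3 SD of vehicle wells above their mean, in both replicate wells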;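 also: 0% = vehicle mean plus 3 SD and 100% = vehicle minus unstimulated blank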
# KCNQ2 pot confirm: rat KCNQ2 channel potentiator confirmation; shares compounds with KCNQ2 pot; CHO-KCNQ2 cells, FluxOR thallium flux fluorescence; potentiation, less the hit threshold, % at 10 µM; 1,200 compounds, 68% hits; AID 2287;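 active = fluorescence ratio rising 3 SD or more over the vehicle control mean in both replicates, plus primary screen hit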;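 also: peak minus minimum thallium fluorescence divided by baseline after K/Tl stimulus; 0% = vehicle mean plus 3 SD and 100% = vehicle minus unstimulated blank difference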
# Kir2-1 sel: tests whether KCNQ2 potentiators also affect mouse Kir2.1; 1,200 compounds, 2% hits; AID 2345; HEK293 Kir2.1, FluxOR thallium flux fluorescence; shares compounds with KCNQ2 pot; activity over 3SD threshold, % at 10 µM;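 active = fluorescence ratio rise of at least 3 SD above the vehicle-control mean, seen in both replicates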;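 also: 0% = vehicle mean plus 3 SD and 100% = vehicle minus no-stimulus blank window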
# KCNQ2 W236L MoA: potentiates the retigabine-insensitive rat KCNQ2 W236L mutant channel. shares compounds with KCNQ2 pot. CHO KCNQ2-W236L, automated patch clamp current. current increase over 3SD of negative controls (%), stronger effect = higher value, % at 25 µM. 940 compounds, 10% hits. AID 2558;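 active = current increase at least 3 SD of the untreated controls above them in both duplicate recordings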
# An asterisk follows results filed as active; i = inactive; x = no result shown. A selection: hits, their analogues and other compounds. The true share with any hit is near 1.6%.
SMILES,KCNQ2 pot,KCNQ2 inh,Kir21 confirm,HEK293 Tl flux,others
COc1ccc(/C=N/NC(=O)COc2ccccc2-c2ccccc2)cc1,x,i,x,x,
CC(C)(C)c1ccc(NC(=O)c2ccccc2)c([N+](=O)[O-])c1,x,i,x,x,
CC(NC(=O)c1ccccc1Br)c1ccc2c(c1)CCCC2 (centres undefined),x,i,x,x,
CC(=O)c1c(C)oc2ccc(NS(=O)(=O)c3ccc(C)cc3)cc12,0.34,i,x,x,
CN(Cc1ccc(C#CCCO)cc1)CC1CCCN(CCc2ccc(Cl)cc2)C1 (centres undefined),x,i,40%*,i,
Cc1cc(C)c2nc(SC(C)C#N)cc(C)c2c1 (centres undefined),5.6*,i,i,68%*,CHO-K1 ctr=75*;KCNQ1 sel pot=-9;KCNQ2 pot confirm=-12;Kir2-1 sel=-44;KCNQ2 W236L MoA=i
NS(=O)(=O)c1ccc(NCc2ccccc2OCc2ccc(F)cc2)cc1,6.6*,i,i,i,CHO-K1 ctr=38*;KCNQ1 sel pot=-16;KCNQ2 pot confirm=2.5*;Kir2-1 sel=-54;KCNQ2 W236L MoA=i
Cc1sc2nc3ccc(NCc4ccco4)nn3c(=O)c2c1C,6.7*,i,i,i,CHO-K1 ctr=46*;KCNQ1 sel pot=-27;KCNQ2 pot confirm=-3;Kir2-1 sel=-12
CN(C)CCN(Cc1ccccc1)C(=O)[C@H](Cc1ccccc1)N1C(=O)c2ccccc2C1=O,0.91,i,69%*,i,
Oc1c(Br)cc(Cl)cc1C=Nc1ccc(N2CCOCC2)cc1,11*,i,i,i,CHO-K1 ctr=-1;KCNQ1 sel pot=0.5*;KCNQ2 pot confirm=7.7*;Kir2-1 sel=-27;KCNQ2 W236L MoA=i
OCc1ncccc1O,x,i,x,x,
CCOC(=O)c1ccc(S(=O)(=O)Nc2nc3cc(S(=O)(=O)NC4=NCCCCC4)ccc3s2)cc1,x,i,x,x,
COc1ccc(OC)c(NC(=O)C2CC2c2ccccc2)c1 (centres undefined),19*,i,i,72%*,CHO-K1 ctr=-5;KCNQ1 sel pot=8.9*;KCNQ2 pot confirm=59*;Kir2-1 sel=-38;KCNQ2 W236L MoA=i
CC(=O)NC(C)C(=O)OCC(=O)Nc1ccc(Br)cc1 (centres undefined),x,i,x,x,
Cc1ccc(S(=O)(=O)N2CCCC2C(=O)Nc2nc3ccccc3s2)cc1 (centres undefined),x,i,x,x,
Cc1ccc(N/C(N)=N/c2nc3c(c(=O)[nH]2)CCCC3)c(C)c1,x,i,x,x,
CCOc1ccc(-c2cc(N)n(S(=O)(=O)c3ccc(OC)cc3)n2)cc1,2,i,x,x,
O=C(NCc1ccc2c(c1)OCO2)Nc1cccc(Cl)c1,21*,i,i,i,CHO-K1 ctr=-11;KCNQ1 sel pot=-31;KCNQ2 pot confirm=70*;Kir2-1 sel=-26;KCNQ2 W236L MoA=i
CC1(C)CC(c2nc(-c3ccc(Br)cc3)cs2)CCS1 (centres undefined),x,i,x,x,
CCOC(=O)C1(CCCc2ccccc2)CCN(C(=O)Cn2nc(C)nc2C)CC1,1.9,i,x,x,
CCCCCCn1c(SCC(=O)Nc2cc(C)on2)nc2ccccc2c1=O,0.52,i,x,x,
Cn1c(=O)c2c(nc(Sc3ncnn3CC(=O)NC3CCCCC3)n2C)n(C)c1=O,x,i,x,x,
C/C(=N\Nc1nc2ccccc2[nH]1)c1ccc(C)o1,0.11,i,x,x,
O=C(c1ccccc1F)N1CCc2ccccc21,0.14,i,x,x,
O=C(O)CCC1(c2ccccc2)NC(=O)NC1=O (centres undefined),0.55,i,x,x,
SMILES,KCNQ2 pot,KCNQ2 inh,Kir21 confirm,HEK293 Tl flux,others
CC(NS(=O)(=O)OCC(Cl)(Cl)Cl)c1ccc(Br)cc1 (centres undefined),x,i,42%*,i,
Cc1ccc(N2CCN(/N=C/C(Cl)=C/c3ccccc3)CC2)cc1,x,i,x,x,
CC1CCCC(C)N1C(=O)COC(=O)Cc1ccc(Cl)cc1 (centres undefined),x,i,x,x,
CCOc1ccc(/C=C2/C(=O)N(c3ccc(OC)cc3)C(=S)N2CC(=O)OC)cc1OCC,x,i,x,x,
O=C(c1cccnc1)n1nc(-c2ccco2)nc1NCc1cccs1,x,i,x,x,
COc1cc2c(C(=O)N3CCN(C)CC3)c(C)n(-c3ccccc3)c2cc1Br,x,i,x,x,
CC(=O)Nc1cc(C(F)(F)F)ccc1N1CCOCC1,0.43,i,x,x,
CC(C)(C)c1ccc(/C=C2/SC(N3CCCC3)=NC2=O)cc1,6.9*,i,i,i,CHO-K1 ctr=4.3*;KCNQ1 sel pot=-9;KCNQ2 pot confirm=12*;Kir2-1 sel=-14;KCNQ2 W236L MoA=0.6%*
O=S(=O)(c1ccccc1F)N1CCCc2ccccc21,0.02,i,60%*,i,
CC(=O)Nc1cc(C(=O)N(C)Cc2ccco2)ccc1Sc1ccc(Cl)cc1,1,i,x,x,
C=CCOC(=O)C(C#N)c1nc2ccccc2nc1N1CCN(Cc2ccccc2)CC1 (centres undefined),x,i,x,x,
O=C(/C=C/c1ccc([N+](=O)[O-])cc1)NCC1CCCO1 (centres undefined),x,i,x,x,
CC(C(=O)NCC1CCCCC1)N(C)Cc1ccc(Br)cc1 (centres undefined),x,i,x,x,
Cc1ccc(-c2cc(C(=O)N(C)Cc3cnn(C)c3C)c3cc(Br)ccc3n2)cc1,x,i,x,x,
COCCNC(=O)/C(C#N)=C/c1ccc(OC(=O)c2cccs2)c(OC)c1,x,i,i,i,
O=C(Cn1cc2c(n1)CCCC2)NCCCN1CCN(Cc2ccccc2)CC1,0.92,i,x,x,
CCOC(=O)c1c(NC(=S)Nc2cccc(C)c2)sc2c1CC(C)(C)SC2,0.14,i,x,x,
N#CC1=C(N)Oc2n[nH]c(-c3ccc(F)cc3)c2C1c1cccnc1 (centres undefined),x,i,x,x,
CCOc1ccccc1C(=O)NC(C(=O)OCC(=O)Nc1nnc(-c2ccccc2)o1)C(C)C (centres undefined),x,i,x,x,
O=C(CCC1CCCC1)N1CCN(C(=O)C2CC2)CC1,x,i,x,x,
C=CCc1ccc(OCCN2CCc3ccccc3C2)c(OC)c1,0.84,i,20%*,i,
CCCOC(=S)NC(=O)c1sc2ccccc2c1Cl,20*,i,i,312%*,CHO-K1 ctr=22*;KCNQ1 sel pot=-12;KCNQ2 pot confirm=55*;Kir2-1 sel=-12;KCNQ2 W236L MoA=i
N/C(=N\OC(=O)CCC1CCCCC1)c1cccc([N+](=O)[O-])c1,11*,i,i,i,CHO-K1 ctr=24*;KCNQ1 sel pot=-15;KCNQ2 pot confirm=30*;Kir2-1 sel=-39;KCNQ2 W236L MoA=i
N#C/C(=C\c1cc(O)c(O)c(O)c1)C(N)=O,x,i,x,x,
CCc1cccc(CC)c1NC(=O)c1ccccc1,1.3,i,x,x,
SMILES,KCNQ2 pot,KCNQ2 inh,Kir21 confirm,HEK293 Tl flux,others
Cc1cccc(C)c1NC(=O)C1CC2CCC1C2 (centres undefined),6.2*,i,i,i,CHO-K1 ctr=2.9*;KCNQ1 sel pot=34*;KCNQ2 pot confirm=-3;Kir2-1 sel=-32;KCNQ2 W236L MoA=i
O=C(CSc1nc(-c2ccco2)cc(C(F)(F)F)n1)N1CCSCC1,12*,i,i,i,CHO-K1 ctr=-3;KCNQ1 sel pot=68*;KCNQ2 pot confirm=34*;Kir2-1 sel=-36;KCNQ2 W236L MoA=i
Fc1ccc(CSc2nncn2NC/C=C/c2ccccc2)cc1,x,i,x,x,
Cc1cc(=O)c2cc(Br)ccc2[nH]1,x,i,x,x,
CC(=O)Oc1ccc(C(=O)c2ccccc2)c(OC(C)=O)c1,x,i,x,x,
COCCNC(=O)CN1C(=O)NC2(CCCc3ccccc32)C1=O (centres undefined),0.48,i,x,x,
